High-throughput results as filed in PubChem BioAssay.
A selection: hits, their analogues and other compounds. The true share with any hit is near 17%.
TDP1 cell CPT: DT40-hTDP1 cell growth loss with CPT. chicken DT40 Tdp1-/-;hTDP1 cells + 20 nM CPT, ATP luminescence, 48 h. Potency, µM (doses to about 46.2 µM), for inactives: top-dose activity change, negative = growth inhibition, usual class: inhibitors. hit rate 12% among 420,000; also: % is scaled to controls: 0 for no effect and ±100 for the full control effect; nearly all actives have a fitted effect of over 55% in size
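Chicken DT40 Tdp1-/- cells stably complemented with human TDP1 were seeded at 400 cells/well in medium containing 20 nM camptothecin, exposed to pin-transferred compounds, and grown at 37 °C for at least 48 hr. Viability was read as ATP luminescence.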
HT1080 IDH1KD tx: HT-1080 IDH1 knockdown cell toxicity (counter line); HT-1080 IDH1 knockdown viability, ATP luminescence, 48 h; Potency, µM (highest dose often 46.1 µM), inactives show at the top dose activity, negative = toxicity, usual class: cytotoxic; hit rate 2% among 360,000;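 also: 0% = DMSO wells and -100% = cell-free medium wells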
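Luminescent ATP read-out (CellTiter-Glo, 10 min at room temperature) after 48 h compound exposure at 37 °C gave viability of IDH1-knockdown HT-1080 cells. Activity was normalised to DMSO and cell-free wells, then fitted as concentration-response curves.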
TDP1 cell noCPT: qHTS for Inhibitors of human tyrosyl-DNA phosphodiesterase 1 (TDP1): qHTS in cells in absence of CPT. hit rate 15% among 420,000. DT40 Tdp1-/- hTDP1 cells, no CPT, ATP luminescence, 48 h. AID 686978, 2013. Potency, µM (highest dose often 46.2 µM), for inactives: at the top dose activity change, negative = growth inhibition, most hits filed as inhibitors; also: % is scaled to controls: 0 for no effect and ±100 for the full control effect; nearly all actives have a fitted effect of over 55% in size
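DT40 Tdp1-/-;hTDP1 cells, no CPT (DMSO vehicle only), 400 cells/well; compounds pin-transferred; ≥48 hr, 37 °C; CellTiter-Glo 30 min RT dark, luminescence read.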
HepG2 tox: kills HepG2 cells in TGF-b inhibitor counter-screen; HepG2 CAGA-GFP viability, ATP luminescence, 18 h; Potency, µM (doses to about 46.1 µM), inactives show at the highest dose activity change, negative = cytotoxicity, actives largely listed as cytotoxic; hit rate 0.76% among 410,000; AID 588856
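CellTiter-Glo luminescence gave cytotoxicity after 18 hours at 37 degrees C. The cells were HepG2 CAGA-GFP in 1% FBS DMEM, stimulated with 500 pg/mL TGF-beta after compound addition. %Activity was normalised to no-cell wells (complete cell-killing) and DMSO (no toxicity), and curves were fitted and classified.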
HT1080NT lethal: kills 2HG-producing HT-1080-NT fibrosarcoma cells. HT-1080-NT fibrosarcoma viability, CellTiter-Glo ATP luminescence, 48 h. Potency, µM (titrated, usually from 46.1 µM), without a hit: at the top dose activity, negative = less viability, usual class: cytotoxic. hit rate 1.6% among 360,000. AID 686970;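 also: NT is the 2HG producing partner of a matched IDH1 knockdown line; 0% = DMSO-treated cells and -100% = media-only wells without cells; nearly all actives have a fitted effect of over 55% in size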
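Compounds were tested in concentration-response format on HT-1080-NT cells for 48 hours at 37 degrees C. Cell viability came from CellTiter-Glo luminescence; curves were classified by r2, response magnitude and activity.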
TGFb SMAD3 inh: blocks TGF-b signaling. Potency, µM (doses to about 46.1 µM), without a hit: at the top dose activity, negative = inhibition, most hits filed as inhibitors. HepG2 CAGA-GFP TGF-b/SMAD3 reporter, GFP fluorescence, 18 h; TGF-beta stimulated, 500 pg/mL final. hit rate 1.2% among 410,000; also: % is scaled to controls: 0 for no effect and ±100 for the full control effect; nearly all actives have a fitted effect of over 65% in size
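Per well, imaged GFP fluorescence of HEPG2 CAGA-GFP cells gives the signal; cells get compound, then TGF-beta (500 pg/mL final), 18 h at 37 degrees C; %Activity versus -TGF-beta and +DMSO controls.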
Numbers without * were called inactive; ? = inconclusive; · = not tested or not shown; [ ] = another dose, or the depositor's remark. Calls follow the shape of the dose curve; as a rule, active = well fitted curve in the direction sought with a large enough effect; inconclusive = small, poorly fitted or top-dose-only effect, or another doubt; inactive = no such curve, though single readings can be large; an effect the other way counts as inactive or inconclusive. Potency is read from the fitted curve at half-maximal effect.

SMILES	TDP1 cell CPT	HT1080 IDH1KD tx	TDP1 cell noCPT	HepG2 tox	HT1080NT lethal	TGFb SMAD3 inh
COc1ccccc1NC(=S)NC1CCCC1	5%	-3%	48%	-2%	-19%	10%
COc1ccccc1C(=O)NNC(=S)NC(=O)c1cc(OC)c(OC)c(OC)c1	18µM*	?	6.5µM*	-19%	-18%	-8%
Cc1cc(-c2nnc3n2CCCCC3)c(C)n1-c1ccccc1	?	1%	16µM*	12%	2%	8%
CC(C)N(C(=O)COC(=O)c1ccc(Cl)s1)c1ccccc1	?	6%	-2%	-4%	7%	4%
c1ccc(-c2c[n+]3c(n2-c2ccccc2)SCC3)cc1	?	?	21µM*	19%	-3%	-8%
COc1ccc(C2CC(O)(c3ccccc3)Oc3c(C)ccc(C(C)C)c32)cc1 (stereo not drawn)	·	·	·	-33%	·	16µM*
COc1ccccc1NC(=O)CSC1CC(=O)N(c2ccc3c(c2)OCO3)C1=O (stereo not drawn)	4.6µM*	7%	6.5µM*	-29%	1%	-5%
O=C(CCCn1c(=O)[nH]c2ccccc2c1=O)Nc1ccc(F)cc1	-18%	13%	-10%	0%	12%	4%
CCC(C)NC(=O)c1ccc(CSCc2ccc(Cl)cc2)o1 (stereo not drawn)	-25%	-5%	26µM*	-5%	1%	0%
O=C(NCc1ccccc1)C(=O)NCC1CCCN1S(=O)(=O)c1cccs1 (stereo not drawn)	3%	8%	-1%	-5%	8%	1%
Cc1ccc(NC(=O)CSCC(=O)Nc2ccccc2N2CCCC2)cc1	-29%	-10%	?	2%	-14%	-9%
COCCCN1C(=O)C(CC(=O)NCC2CCCCC2)CC(C(=O)N(C)C)=C1C (stereo not drawn)	4%	11%	-2%	3%	11%	17%
Cc1ccc2c(c1)c1c(c(=O)n(-c3ccccc3C)c(=O)n1Cc1cccc(F)c1)n2C	13µM*	·	9.2µM*	-37%	·	?
COCC(C)n1c(C)cc(C(=O)CSc2nc(C)c(C)c(C)n2)c1C (stereo not drawn)	?	0%	15µM*	8%	2%	-17%
COc1ccc(N(C)S(=O)(=O)c2ccc3c(c2)NC(=O)CO3)c(OC)c1	-8%	-10%	-17%	3%	0%	6%
CCCCN(C(=O)CCCc1nc2ccccc2s1)c1c(N)n(CC(C)C)c(=O)[nH]c1=O	-10%	14%	-1%	-7%	11%	-4%
CCOC(=O)c1ccc(NC(=S)N(CCCN(CC)CC)Cc2ccco2)cc1	9%	-21%	-27%	-20%	-13%	-1%
COc1ccc2nc(NC(=O)c3ccc(S(=O)(=O)N4CCCC(C)C4)cc3)sc2c1 (stereo not drawn)	16µM*	·	12µM*	-3%	·	-1%
CCC(C(N)=NCCc1ccc(OC)c(OC)c1)c1ccccc1 (stereo not drawn)	15µM*	-27%	8.2µM*	-27%	-18%	-10%
O=C(CN1C(=O)C2C3C=CC(C4CC34)C2C1=O)NCc1ccco1 (stereo not drawn)	-5%	22%	-9%	-12%	5%	-13%
COc1ccccc1CNC(=O)/C=C/c1ccc(S(=O)(=O)NCc2ccco2)cc1	?	-4%	?	1%	-1%	28%
COc1ccc2c(c1)-c1nc(-n3ncc(C(=O)NC(C)(C)CO)c3C3CC3)ncc1CC2	12%[9.04 µM]	·	?	·	·	·
